In the supplement of paper PMC12636033:
± gives the standard deviation of the averaged measurements. Whole data set: some 33,000 sequences, median “E-score (rank enrichment, -0.5 to 0.5)” near -0.0028, cut for the highest 2% near 0.23. This is one part of a sample in which the highest values are shown more often than they occur.

system: 2Sb-muMax20 (muMax20 with two 1,3-bis(methyl)benzene Cys staples, A13C/A17C and Q88C/A92C, C-terminal Lys); test: PBM 8-mer E-score (E-score (rank enrichment, -0.5 to 0.5)); higher = stronger preferential binding
Experimental: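 Protein binding microarray (universal PBM chip covering all 10-mers in fixed probe flanks) with chemically synthesized human Max(13-93) bHLH-LZ analogs (not full-length Max) bearing noncanonical residues (hArg, Tha, Aib, Nle at 65) and aromatic Cys staples. Read-out per 8-mer (and its reverse complement): E-score (rank-based enrichment, -0.5 to 0.5) and Z-score of median probe intensity.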

| Sequence | PBM 8-mer E-score |
| --- | --- |
| AACCGATA | -0.0929 ± 0.094 |
| ATGGGGGA | 0.071 ± 0.032 |
| ATATTTCC | -0.00852 ± 0.065 |
| GATATATA | 0.152 ± 0.015 |
| AGCAGGCT | -0.169 ± 0.016 |
| GCCAACTA | 0.0147 ± 0.076 |
| GCGAACCA | -0.037 ± 0.021 |
| CATCTTGA | -0.0488 ± 0.041 |
| ATAGGCAG | 0.165 ± 0.037 |
| GTAAACGA | -0.00855 ± 0.0052 |
| ATGGGAAA | 0.00532 ± 0.065 |
| ACACGTGG | 0.416 ± 0.0009 |
| TCCCTGCA | 0.0481 ± 0.0088 |
| AGTAGAAA | 0.1174 ± 0.00047 |
| CCACGGTA | -0.185 ± 0.042 |
| ATATTTAC | 0.22 ± 0.028 |
| TCTCCCCA | 0.164 ± 0.047 |
| AACCACGG | -0.276 ± 0.0092 |
| CCTGCACC | -0.0811 ± 0.0012 |
| ATGGGGCA | 0.247 ± 0.015 |
| ACCTCCCA | -0.0967 ± 0.065 |
| AGGCGAGG | 0.0445 ± 0.00056 |
| ACCCAAAG | 0.0519 ± 0.028 |
| AACCCCTA | 0.176 ± 0.0048 |
| AGGGTTGC | -0.0164 ± 0.024 |

| Sequence | PBM 8-mer E-score |
| --- | --- |
| CGGGGATA | 0.0352 ± 0.012 |
| CCAAATGG | -0.0949 ± 0.091 |
| ATTCGGAG | -0.0732 ± 0.026 |
| CAGACATG | -0.0511 ± 0.076 |
| TACACACA | 0.00095 ± 0.038 |
| GTCGGGCA | -0.103 ± 0.025 |
| ACAAATGG | 0.266 ± 0.032 |
| CCCGAAAA | 0.0645 ± 0.051 |
| CAACGTGG | 0.11 ± 0.044 |
| CCCCCACG | 0.0751 ± 0.11 |
| GACATACC | -0.168 ± 0.044 |
| ATGCCATA | 0.246 ± 0.022 |
| AAACGATA | 0.0414 ± 0.058 |
| CGATATAA | 0.262 ± 0.066 |
| ATGAAAAC | 0.0577 ± 0.019 |
| CTAACACA | -0.028 ± 0.069 |
| GGAGAGAA | -0.0248 ± 0.093 |
| AATGAGGC | 0.0433 ± 0.059 |
| AATGAAGT | 0.238 ± 0.026 |
| AATATCCA | 0.0444 ± 0.082 |
| GCTGGGAA | -0.192 ± 0.031 |
| AGGCGGGG | 0.259 ± 0.092 |
| GGAAATAC | -0.0227 ± 0.051 |
| GTTCGTAA | -0.00989 ± 0.0088 |
| CCAATCTA | 0.094 ± 0.0061 |

| Sequence | PBM 8-mer E-score |
| --- | --- |
| CTGTGCGC | 0.0257 ± 0.14 |
| AACATTAA | 0.0201 ± 0.011 |
| CGTCGCGC | -0.0442 ± 0.0083 |
| AATACCCG | -0.105 ± 0.092 |
| ATACTACG | 0.0847 ± 0.053 |
| CACGTGGC | 0.317 ± 0.015 |
| AAACCTAC | 0.279 ± 0.06 |
| ATACGTAA | 0.115 ± 0.0061 |
| ATGTAAGA | 0.104 ± 0.011 |
| AGGGGATA | 0.303 ± 0.046 |
| CCAACGCG | -0.0237 ± 0.021 |
| AACCTTGT | -0.108 ± 0.054 |
| TGGAATAA | 0.0314 ± 0.022 |
| TAACCGTA | 0.179 ± 0.033 |
| AAGGGCCG | -0.18 ± 0.018 |
| TATCCAAA | 0.103 ± 0.028 |
| AACATACT | 0.1 ± 0.032 |
| ACGTGATG | 0.239 ± 0.0046 |
| GGGCTTAA | 0.0764 ± 0.033 |
| CAACATGC | -0.00139 ± 0.11 |
| GGGGCGTA | 0.15 ± 0.08 |
| AATGTAAA | 0.211 ± 0.015 |
| CAAGATAA | 0.253 ± 0.025 |
| CGCGACCG | -0.221 ± 0.029 |
| CCATCGCG | 0.124 ± 0.044 |

| Sequence | PBM 8-mer E-score |
| --- | --- |
| ATTACACC | 0.254 ± 0.06 |
| GAACACCC | -0.145 ± 0.022 |
| ACTATATA | 0.285 ± 0.058 |
| ATTAGGTC | 0.0763 ± 0.069 |
| CCTTACTC | 0.123 ± 0.032 |
| ATTGAAGC | 0.00997 ± 0.0075 |
| CAGGATAG | 0.0195 ± 0.012 |
| CACTATAA | -0.0514 ± 0.028 |
| AAACCCTA | 0.244 ± 0.089 |
| AGTCATTG | 0.264 ± 0.034 |
| CACACCAC | 0.0993 ± 0.072 |
| ACAGAAAG | 0.278 ± 0.04 |
| CCAAGCAA | 0.0514 ± 0.029 |
| ACCCGTAA | -0.0543 ± 0.035 |
| ATAGATAG | 0.204 ± 0.051 |
| CAGTTAAC | 0.0298 ± 0.036 |
| ACAACCAT | 0.266 ± 0.01 |
| AGATAACC | 0.0753 ± 0.022 |
| CACGGCAC | -0.198 ± 0.045 |
| GAGCCCGC | -0.24 ± 0.016 |
| ATATGGGC | 0.192 ± 0.062 |
| GATACGCA | 0.115 ± 0.031 |
| CTAAAGTA | -0.0474 ± 0.011 |
| AATTAAAT | 0.235 ± 0.011 |
| TCCCTTCA | 0.0279 ± 0.022 |

| Sequence | PBM 8-mer E-score |
| --- | --- |
| AGACCATG | -0.149 ± 0.029 |
| ACCCCTCC | 0.258 ± 0.052 |
| ATAAGCTG | 0.0487 ± 0.092 |
| CACCCCAC | 0.319 ± 0.067 |
| ATTATATC | 0.224 ± 0.0096 |
| ATCCCCCA | -0.171 ± 0.032 |
| CCCCCTTC | -0.174 ± 0.065 |
| CCGCATAA | 0.184 ± 0.0044 |
| ATGTTTAC | 0.195 ± 0.0024 |
| CCCAGCGA | -0.132 ± 0.046 |
| CGCCCACC | 0.312 ± 0.0061 |
| TTAACTAA | 0.241 ± 0.014 |
| ATTGGCAA | 0.105 ± 0.047 |
| CAATACAG | 0.00554 ± 0.011 |
| AATCCGCA | -0.0479 ± 0.02 |
| CCAAACTA | 0.234 ± 0.0031 |
| CACAGTAG | -0.0155 ± 0.0072 |
| ATTGGGGC | 0.284 ± 0.0076 |
| GCGGGGGA | 0.0111 ± 0.068 |
| CCAACGAC | -0.133 ± 0.023 |
| ATGTCGCG | -0.163 ± 0.042 |
| GTATTAGA | 0.201 ± 0.063 |
| GATTAAGA | 0.129 ± 0.0066 |
| TATAAACA | 0.156 ± 0.011 |
| ATAAATAT | 0.239 ± 0.042 |

| Sequence | PBM 8-mer E-score |
| --- | --- |
| AACGAGGA | 0.239 ± 0.015 |
| TGGGGGAA | 0.0145 ± 0.015 |
| CACTGCGG | -0.115 ± 0.052 |
| CGCCCTCC | 0.0189 ± 0.097 |
| ATTGCTAG | 0.141 ± 0.019 |
| TACTATAA | 0.239 ± 0.017 |
| GAAGGGGC | 0.128 ± 0.0016 |
| ATTCCAAT | -0.0251 ± 0.027 |
| CAAGTGTA | 0.231 ± 0.042 |
| GTCCATTA | 0.107 ± 0.015 |
| AGCGCAGA | -0.126 ± 0.074 |
| GAGCAGCA | -0.143 ± 0.042 |
| ACGTTATC | 0.0764 ± 0.057 |
| ATCGGTGG | -0.0489 ± 0.0043 |
| AGTCGAAG | 0.0391 ± 0.095 |
| CGCCGCCC | -0.0329 ± 0.11 |
| AGCAGACA | -0.0463 ± 0.0083 |
| GCTTCTCC | 0.0389 ± 0.0059 |
| ATAAAGCA | 0.261 ± 0.077 |
| ATGGCGCG | 0.0718 ± 0.02 |
| AACATATA | 0.237 ± 0.031 |
| ACGCCACA | 0.113 ± 0.019 |
| TACCTTAA | -0.0174 ± 0.012 |
| AGGCCCGG | -0.321 ± 0.063 |
| CCCCACAG | -0.09771 ± 0.00011 |

| Sequence | PBM 8-mer E-score |
| --- | --- |
| AAACAGAT | -0.0777 ± 0.083 |
| TATCATGA | 0.278 ± 0.02 |
| ACGTGGGC | 0.169 ± 0.022 |
| AAAGGGGA | 0.101 ± 0.002 |
| CTATTTAA | -0.0132 ± 0.0071 |
| CCAACGAA | -0.0751 ± 0.0019 |
| TCCCAACA | 0.0292 ± 0.05 |
| GATGATCC | -0.0779 ± 0.039 |
| AACAAGTA | -0.0361 ± 0.0029 |
| GATTTCCC | 0.0913 ± 0.071 |
| CACACTGA | -0.0965 ± 0.055 |
| ATAATGTG | 0.159 ± 0.037 |
| AACATGCA | 0.203 ± 0.011 |
| CTAATAGA | 0.12 ± 0.054 |
| AAAATCTA | 0.00391 ± 0.078 |
| ACATAATA | 0.302 ± 0.0096 |
| ATATGCCG | -0.076 ± 0.083 |
| AACGCCGT | -0.116 ± 0.032 |
| GCGACGCC | -0.126 ± 0.025 |
| ATGGGGCC | -0.148 ± 0.097 |
| ATATATGC | 0.196 ± 0.029 |
| ATCGTAAA | 0.0946 ± 0.014 |
